# Bioassay records deposited in PubChem BioAssay by several laboratories.
# Compounds with a hit are over-represented: about 5.9% of the library has one in this group of screens.
# LANA-H2A inh – blockers of LANA interaction with H2A/H2B – biochemical, FP readout, HTS, primary screen | Protein LANA1 (Human herpesvirus 8 type P (isolate GK18)), Q9QR71 | cell-free LANA-H2A/H2B peptide, fluorescence polarization | inhibition, % (test concentration not listed) | actives 0.6% (n = 320,000) | AID 2629, 2010; in the data active = inhibition mostly above about 10%, no sharp cut-off; inactive = mostly below about 6.7%
# ABHD5-PLIN5 inh – ABHD5-PLIN5 interaction inhibitors, primary screen, cell lysate, split luciferase complementation, luminescence. inhibition, % at 4 µM. Split G. princeps luciferase complementation, 4 h. Perilipin-5 (Homo sapiens) + 1-acylglycerol-3-phosphate O-acyltransferase ABHD5 (Homo …. actives 0.78% (n = 360,000);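 active = inhibition above the mean inhibition across every tested compound plus 3 SD, cut at about 22% in these data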;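 also: 0% = DMSO only wells and the 100% control is not disclosed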
# PRMT1 FP inh – PRMT1 methyltransferase inhibitors, primary screen, biochemical, fluorescence polarization; actives 1.3% (n = 370,000); inhibition, % at 2.79 µM; recombinant PRMT1, activity-based probe fluorescence polarization; AID 652257, 2013;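 active = inhibition above about 21% made by adding two undisclosed values, limit read from the data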
# Target sequence (Q99873 whole entry, looked up): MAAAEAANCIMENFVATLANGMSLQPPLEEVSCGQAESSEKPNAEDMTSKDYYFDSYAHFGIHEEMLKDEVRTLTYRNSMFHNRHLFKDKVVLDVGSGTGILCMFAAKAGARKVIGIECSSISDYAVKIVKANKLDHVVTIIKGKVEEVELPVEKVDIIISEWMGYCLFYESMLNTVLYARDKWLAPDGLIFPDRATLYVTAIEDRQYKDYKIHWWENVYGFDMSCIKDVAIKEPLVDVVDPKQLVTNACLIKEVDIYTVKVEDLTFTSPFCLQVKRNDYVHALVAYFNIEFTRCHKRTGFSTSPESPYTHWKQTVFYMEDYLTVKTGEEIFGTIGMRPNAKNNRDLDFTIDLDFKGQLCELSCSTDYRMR
# ALR H2O2 inh – inhibitors of human ALR sulfhydryl oxidase, primary screen, biochemical, H2O2 detection, HRP-luminol luminescence, single point | purified ALR, DTT oxidation | actives 3.8% (n = 290,000) | inhibition, % (test concentration not listed) | FAD-linked sulfhydryl oxidase ALR (Homo sapiens), P55789;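 active = mean replicate inhibition above about 79%, with every replicate also reaching it, limit read from the data; inconclusive = only one of the two criteria met; inactive = mean below limit and not every replicate reaching it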
# Target sequence (P55789 whole entry, looked up): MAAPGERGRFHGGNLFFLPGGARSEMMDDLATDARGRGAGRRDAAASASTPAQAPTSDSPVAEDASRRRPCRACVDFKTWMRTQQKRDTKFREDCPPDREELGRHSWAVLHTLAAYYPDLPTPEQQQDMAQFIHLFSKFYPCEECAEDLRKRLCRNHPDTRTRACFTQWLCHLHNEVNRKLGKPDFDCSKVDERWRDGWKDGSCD
# Rtt109 Vps75 – inhibitors of C. albicans Rtt109/Vps75 HAT, primary screen, biochemical, ThioGlo CoA-SH fluorescence, plate reader; Histone acetyltransferase RTT109 (Candida albicans (strain SC5314 / ATCC MYA-2876)), …; purified Rtt109/Vps75, 4 h; inhibition, % at 34.9 µM; actives 0.16% (n = 330,000); AID 540336, 2011;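 active = inhibition of at least 50% in every replicate; inconclusive = best replicate reaches 50% inhibition but some replicates fall short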
# rCAG binder – binders of r(CAG) RNA repeats, primary screen, biochemical, fluorescence. r(CAG) RNA repeat, TO-PRO-1 dye displacement fluorescence. inhibition, % at 3 µM. actives 1.3% (n = 370,000);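 active = inhibition above the plate cutoff, the mean of all test compounds on that plate plus 3 SD, cut at about 35% in these data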;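 also: 0% = DMSO alone and 100% = 100 µM mitoxantrone as full dye displacement; higher means more dye released from RNA so lower well fluorescence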
# An asterisk follows results filed as active; ? = inconclusive; . = no result shown; + = active, no number.
SMILES,LANA-H2A inh,ABHD5-PLIN5 inh,PRMT1 FP inh,ALR H2O2 inh,Rtt109 Vps75,rCAG binder
C[C@@H]1CN([C@H](C)CO)C(=O)c2cc(NC(=O)Nc3ccc4c(c3)OCO4)ccc2O[C@H]1CN(C)Cc1ccncc1,+,3.5,4.2,-1.8,0.1,4.4
C=CCn1c(SCC(=O)c2ccc(-c3ccccc3)cc2)nnc1-c1ccc(OC)cc1,.,.,1.4,.,.,9.9
Cc1c(CCC(=O)O)c(=O)oc2cc3occ(-c4ccc(Cl)cc4)c3cc12,-1.5,11.5,5.3,7.8,7.0,59.4*
COc1cc(NC(=O)Cc2cccs2)cc(OC)c1,6.1,2.3,0.7,-8.8,1.8,-0.1
CCOC(=O)[C@@]12CCC3=C1N(CCC3)C(=O)[C@H](CC(=O)NCCc1ccccc1OC)C2,.,.,4.3,.,.,-1.2
Cc1ccsc1/C=N/N1CCN(c2ccccn2)CC1,-1.0,-9.2,-0.9,98.9*,-5.8,-9.3
Cc1occc1-c1nnc(SCC(=O)NCc2ccc(Cl)cc2)n1-c1ccccc1,.,.,-0.8,.,.,4.7
Cc1c(NC(=S)N/N=C/c2cc([N+](=O)[O-])ccc2O)c(=O)n(-c2ccccc2)n1C,4.4,6.0,4.2,63.1,13.8,20.0
CCOC(=O)N1CCN(C(=O)CSCC(=O)Nc2nc(-c3cccs3)cs2)CC1,-3.4,3.4,1.1,89.6*,-1.0,-2.0
Cc1ccc(S(=O)(=O)Nc2nc3ccccc3s2)cc1,-3.2,4.9,-2.7,-5.0,1.0,25.8
O=C(O)CSCCc1ccccn1,0.9,-1.8,0.0,-4.6,-4.1,-1.4
COC(=O)c1ccc(NC(=O)CSCc2ccccc2)cc1,-2.3,-10.2,.,98.6*,-8.6,.
Cc1ccc(S(=O)(=O)NNC(=O)c2sccc2-n2cccc2)cc1,2.1,-2.9,1.8,51.3,6.3,1.4
CCN1CCCC1CNC(=O)CS(=O)(=O)Cc1nc(-c2ccccc2C)oc1C (centres undefined),-2.3,0.1,-5.5,-3.1,-1.0,2.8
CC(=N\Nc1ccc(Cl)cc1)/C(=N/O)C(=O)Nc1ccccc1,-12.3,10.1,1.1,98.7*,-8.5,5.7
CCOc1ccc(NC(=O)CSc2nc3ccsc3c(=O)n2CCC(=O)O)cc1,3.6,-12.2,-1.8,94.9*,3.7,7.1
CCC(c1nnnn1Cc1ccco1)N(Cc1ccccc1OC)Cc1cc2cc(C)ccc2[nH]c1=O (centres undefined),-4.3,8.1,15.2,3.4,-9.4,5.2
Cc1ccc(-n2[nH]c(C)c(C=Nc3ccc(S(=O)(=O)Nc4nccs4)cc3)c2=O)cc1,2.3,.,.,4.0,.,.
C=CCn1c(-c2cccc([N+](=O)[O-])c2)n[nH]c1=S,-4.2,-1.3,-1.6,96.2*,-8.3,4.0
COc1ccc(-c2nc(CS(=O)CC(=O)N3CCOCC3)c(C)o2)cc1OC (centres undefined),-0.5,6.2,8.8,99.5*,19.3,2.0
CCc1ccc(NCc2ccc(OC)c(Cn3ccnc3)c2)cc1,-0.6,6.4,-3.5,80.5*,11.9,-8.5
CN=C(C)C1=C(O)C(C(=O)OC)C(C)(C)CC1=O (centres undefined),4.0,2.5,1.4,-4.7,-2.9,2.2
COc1ccc(/C=C/C(=O)Nc2ccc(OC)nc2)cc1,2.5,-5.4,2.0,-4.8,.,-3.4
O=C(COC(=O)c1ccc(O)cc1O)c1ccc2c(c1)OCO2,56.2*,-3.8,2.6,3.3,1.6,5.0
O=C(c1ccccc1)c1coc2ccc(O)c(Cl)c12,0.0,1.9,-0.4,99.0*,6.3,0.4
SMILES,LANA-H2A inh,ABHD5-PLIN5 inh,PRMT1 FP inh,ALR H2O2 inh,Rtt109 Vps75,rCAG binder
COc1cc(C(=S)N2CCN(c3ccccc3Cl)CC2)cc(O)c1O,1.8,4.6,10.9,98.6*,-5.7,23.6
CCC(C)c1ccccc1N1CC(C(=O)Nc2ccc(S(=O)(=O)N3CCOCC3)cc2)CC1=O (centres undefined),-8.2,-12.8,4.9,-15.5,17.7,-4.2
C/C(=N\NC(=O)c1ccc(-n2cnnn2)cc1)c1ccc(Cl)cc1,4.0,-0.1,1.2,-5.6,-3.3,4.0
Cc1ccc(S(=O)(=O)NN2C(=O)/C(=C/c3cccn3C)SC2=S)cc1,-10.9,.,.,97.1*,.,.
CC(=O)n1c2ccccc2c2nc(NC(C)C)sc21,-1.9,-28.7,12.6,99.4*,1.8,0.8
O=C(NNS(=O)(=O)c1ccc(Br)cc1)c1cccs1,16.6*,-3.1,-2.1,27.4,0.4,0.1
Cc1ccc(-n2c(CCC(=O)O)ccc2-c2cccs2)cc1,-1.1,18.4,11.6,94.2*,8.8,11.5
O=C(CSCCc1ccccn1)Nc1ccc(Br)cn1,7.4,-14.1,7.0,98.6*,-2.0,-3.8
Cc1cccc(CSC2=NCCN2C(=O)c2ccc(Br)o2)c1,-4.0,1.4,-4.2,95.4*,-5.0,1.3
O=C(Cn1ncc(Cl)c(Cl)c1=O)NC1CCCCC1,-1.9,1.6,8.0,.,0.8,3.4
CC(C)C[C@H]1CN(CCCC[C@H]2CNC(=O)C(=O)N2CCc2ccc(O)cc2)C(=O)C(=O)N1Cc1ccccc1,.,1.6,7.8,.,.,0.5
COc1cc(CN(C)c2ncnc3sccc23)ccc1OC(F)F,16.5*,12.3,0.3,.,16.1,3.6
Oc1c(Br)cc(Br)cc1CNc1cnc2ccccc2c1,6.7,-14.8,12.2,-29.0,11.2,18.4
C[C@H](O)[C@@H]1CN2CCc3c([nH]c4cccc(-c5ccccc5)c34)[C@@H]2C[C@@H]1N(C)CC1CCCCC1,.,.,0.9,.,.,6.3
O=C(COc1ccc(Br)cc1)Nc1ccc(S(=O)(=O)Nc2ccccn2)cc1,3.3,-9.1,-0.6,.,2.2,12.8
COc1ccccc1-c1n[nH]c(=S)n1-c1ccccc1,0.9,-9.5,0.5,92.8*,12.4,1.9
O=C(Nc1ccccc1F)O[C@@H]1CC[C@@]23CCCN2C(=O)CCC[C@H]3C1,.,.,0.5,.,.,.
CC(C)C(C(=O)O)N1C(=O)/C(=C/C=C/c2ccco2)SC1=S (centres undefined),6.1,-0.4,.,98.9*,5.2,.
